The panel holds about 79,000 compounds, 15% with a hit somewhere; the sample as a whole holds those more often. The source made the active and inactive calls. Cut-off read from the data, not from the text of the source: active = growth inhibition above about 70%; inactive = the rest.
Experiments:
[1] = NCI Yeast Anticancer Drug Screen. Data for the rad50 strain (AID 155);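 note: 0% = growth of vehicle-only cultures of the same strain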; details: S. cerevisiae rad50 strain growth inhibition, hits give high values
Procedure, shortened: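 Vehicle-treated cultures provide the reference for the growth inhibition reported for compound-exposed, repair-deficient yeast.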

[2] = NCI Yeast Anticancer Drug Screen. Data for the mec2-1 strain (AID 157); details: S. cerevisiae mec2-1 strain, hits give high values
Procedure, shortened: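 Test agents were screened against the mec2-1 yeast strain, with defined DNA repair or cell cycle alteration. Growth was scored as inhibition against vehicle-only controls.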

[3] = NCI Yeast Anticancer Drug Screen. Data for the sgs1 mgt1 strain (AID 161);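 note: 0% = growth of cultures given vehicle only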; details: S. cerevisiae sgs1 mgt1 strain, hits give high values
Procedure, shortened: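 Test agents were incubated with a DNA-repair-mutant yeast strain. Growth was then read and compared against vehicle-treated controls.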

[4] = NCI Yeast Anticancer Drug Screen. Data for the cln2 rad14 strain (AID 165);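 note: 0% = growth equal to vehicle treated cultures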; details: S. cerevisiae cln2 rad14 strain, hits give high values
Procedure, shortened: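 Growth of compound-exposed yeast (cln2 rad14 genotype) measured and expressed as inhibition relative to vehicle.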

[5] = NCI Yeast Anticancer Drug Screen. Data for the bub3 strain (AID 167); details: S. cerevisiae bub3 mutant strain, hits give high values
Procedure, shortened: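 Mutant yeast screening strain plus compound; vehicle-treated cultures serve as the 0% inhibition reference.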

[6] = NCI Yeast Anticancer Drug Screen. Data for the mlh1 rad18 strain (AID 175); details: S. cerevisiae mlh1 rad18 strain growth inhibition, hits give high values
Procedure, shortened: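 In this whole-cell yeast screen, a strain with altered DNA damage repair is challenged with compound, and its growth is measured against matched vehicle-treated controls.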

[7] = at 5.0 µM (retest, dose inferred, filed as 0.5)
[8] = at 50.0 µM (retest, dose inferred, filed as 5.0)

Measured: growth inhibition

S=C(NN1CCOCC1)SSC(=S)NN1CCOCC1
active: [1]; [7] 97% | [1]; [8] 99% | [1]; at 50.0 µM 99.5% | [2]; [7] 97% | [2]; [8] 99% | [2]; at 50.0 µM 99.6% | [3]; [7] 94% | [3]; [8] 99% | [3]; at 50.0 µM 99.6% | [4]; [7] 92% | [4]; [8] 83% | [4]; at 50.0 µM 99.3% | [5]; [8] 99% | [5]; at 50.0 µM 99.8% | [6]; [7] 77% | [6]; [8] 99% | [6]; at 50.0 µM 99.5%
inactive: [5]; [7] 34%

COC(=O)C1(OC(=O)CCC(=O)O)C(=O)NC2=C1C(=O)c1ccccc1C2=O (centres undefined)
inactive: [1]; [7] 1% | [1]; [8] 9% | [2]; [7] 2% | [2]; [8] -58% | [2]; at 50.0 µM 12% | [3]; [7] 2% | [3]; [8] 13% | [3]; at 50.0 µM 47.8% | [4]; [7] 2% | [4]; [8] 6% | [4]; at 50.0 µM 38.5% | [5]; [7] -42% | [5]; [8] 16% | [5]; at 50.0 µM 32.9% | [6]; [7] 1% | [6]; [8] 17% | [6]; at 50.0 µM 47.2%
active: [1]; at 50.0 µM 75.8%

COc1ccc2nc3cc(Cl)ccc3c(NCCCCCCNc3c4ccc(Cl)cc4nc4ccc(OC)nc34)c2n1
inactive: [1]; [7] 5% | [2]; [7] 6% | [3]; [7] 5% | [4]; [7] 4% | [5]; [7] 3% | [6]; [7] 2%
active: [1]; [8] 87% | [1]; at 50.0 µM 96.9% | [2]; [8] 74% | [2]; at 50.0 µM 98.2% | [3]; [8] 82% | [3]; at 50.0 µM 98.2% | [4]; [8] 80% | [4]; at 50.0 µM 91.5% | [5]; [8] 92% | [5]; at 50.0 µM 96.8% | [6]; [8] 82% | [6]; at 50.0 µM 96.5%

C/C(=N\Nc1n[nH]c(=S)n1N)c1c(O)cc(C)oc1=O
inactive: [1]; [7] -28% | [1]; [8] 13% | [1]; at 50.0 µM -23% | [2]; [7] 3% | [2]; [8] 12% | [2]; at 50.0 µM 12.1% | [3]; [7] -1% | [3]; [8] 4% | [3]; at 50.0 µM 18.9% | [4]; [7] -2% | [4]; [8] 9% | [4]; at 50.0 µM -21% | [5]; [7] 2% | [5]; [8] 3% | [5]; at 50.0 µM 14.1% | [6]; [7] -2% | [6]; [8] 2% | [6]; at 50.0 µM 16.5%

O=C(c1ccccc1)N(c1ccccc1)c1ccc2ccccc2c1
inactive: [1]; [7] -3% | [1]; [8] 16% | [1]; at 50.0 µM 5.8% | [2]; [7] -3% | [2]; [8] 21% | [2]; at 50.0 µM -6.1% | [3]; [7] -5% | [3]; at 50.0 µM 12% | [4]; [7] -35% | [4]; [8] 30% | [4]; at 50.0 µM 12.3% | [5]; [7] 13% | [5]; [8] 67% | [5]; at 50.0 µM 21.8% | [6]; [7] -12% | [6]; [8] 67% | [6]; at 50.0 µM -1.8%
active: [3]; [8] 77%

Cc1cc2nc3c(C)c4ccccc4c(C)n3c2cc1C
active: [1]; [7] 82% | [1]; [8] 93% | [1]; at 50.0 µM 80.8% | [2]; [8] 96% | [2]; at 50.0 µM 87.8% | [3]; [7] 72% | [3]; at 50.0 µM 85.3% | [4]; [7] 73% | [4]; [8] 94% | [4]; at 50.0 µM 83.4% | [5]; [7] 75% | [5]; [8] 94% | [5]; at 50.0 µM 86.4% | [6]; [7] 81% | [6]; [8] 95% | [6]; at 50.0 µM 79.3%
inactive: [2]; [7] 69% | [3]; [8] 50%

C#CCN1CCN(C(=S)N/N=C(\C)c2ccccn2)CC1
inactive: [1]; [7] 22% | [2]; [7] 19% | [3]; [7] 20% | [4]; [7] 21% | [5]; [7] 14% | [6]; [7] 52%
active: [1]; [8] 99% | [1]; at 50.0 µM 99.5% | [2]; [8] 100% | [2]; at 50.0 µM 99.7% | [3]; [8] 100% | [3]; at 50.0 µM 99.5% | [4]; [8] 99% | [4]; at 50.0 µM 99.4% | [5]; [8] 99% | [5]; at 50.0 µM 99.3% | [6]; [8] 100% | [6]; at 50.0 µM 99.3%

COc1ccc(C2C3=C(CC(C)(C)CC3=O)Oc3cc4c(cc32)OCO4)c(OC)c1 (centres undefined)
inactive: [1]; [7] 9% | [1]; [8] 48% | [1]; at 50.0 µM 52.4% | [2]; [7] 16% | [2]; [8] 27% | [2]; at 50.0 µM 65.5% | [3]; [7] 11% | [3]; [8] -17% | [3]; at 50.0 µM 64.2% | [4]; [7] 5% | [4]; [8] 20% | [4]; at 50.0 µM 20.2% | [5]; [7] 2% | [5]; [8] 52% | [5]; at 50.0 µM 45.8% | [6]; [7] 5% | [6]; [8] 14%
active: [6]; at 50.0 µM 73%

CC(=O)Oc1ccc(/C=C2\N=C(c3ccccc3)OC2=O)c(OC(C)=O)c1
active: [1]; [8] 75% | [5]; [8] 79% | [6]; [8] 77%
inactive: [1]; [7] 4% | [1]; at 50.0 µM 15.3% | [2]; [7] 1% | [2]; [8] 55% | [2]; at 50.0 µM 4.25% | [3]; [7] -4% | [3]; [8] 36% | [3]; at 50.0 µM 10.8% | [4]; [7] 2% | [4]; [8] 37% | [4]; at 50.0 µM 25.8% | [5]; [7] -2% | [5]; at 50.0 µM 9.55% | [6]; [7] 0% | [6]; at 50.0 µM 1.05%

CCc1ccc2ccc3ccc(CC)nc3c2n1
active: [1]; [7] 74% | [1]; [8] 96% | [1]; at 50.0 µM 96.9% | [2]; [7] 85% | [2]; [8] 94% | [2]; at 50.0 µM 97.7% | [3]; [7] 86% | [3]; [8] 96% | [3]; at 50.0 µM 97.8% | [4]; [7] 72% | [4]; [8] 91% | [4]; at 50.0 µM 82.7% | [5]; [7] 95% | [5]; [8] 97% | [5]; at 50.0 µM 95.3% | [6]; [7] 85% | [6]; [8] 96% | [6]; at 50.0 µM 97.7%

NS(=O)(=O)c1ccc(NC(=S)/N=C/c2c(O)c3ccccc3[nH]c2=O)cc1
inactive: [1]; [7] 20% | [1]; [8] 55% | [1]; at 50.0 µM 22.4% | [2]; [7] 17% | [2]; [8] 26% | [2]; at 50.0 µM -0.65% | [3]; [7] -29% | [3]; [8] 0% | [3]; at 50.0 µM 25.4% | [4]; [7] 3% | [4]; [8] 7% | [4]; at 50.0 µM -4.25% | [5]; [7] -10% | [5]; [8] -8% | [5]; at 50.0 µM -11.8% | [6]; [7] 21% | [6]; [8] 30% | [6]; at 50.0 µM 27.4%

CCCC(C1=C(O)CC(C)CC1=O)C1=C(O)CC(C)CC1=O (centres undefined)
inactive: [1]; [7] -6% | [1]; [8] -2% | [1]; at 50.0 µM -8.7% | [2]; [7] -5% | [2]; [8] -4% | [2]; at 50.0 µM 0.4% | [3]; [7] -4% | [3]; [8] 8% | [3]; at 50.0 µM -5.6% | [4]; [7] -34% | [4]; [8] 23% | [4]; at 50.0 µM -24.4% | [5]; [7] -6% | [5]; [8] 19% | [5]; at 50.0 µM -7.2% | [6]; [7] 4% | [6]; [8] 28% | [6]; at 50.0 µM 0.45%

C#CC(CC)(CC)N=Cc1cc(Cl)cc(Cl)c1O
inactive: [1]; [7] 65% | [2]; [7] 42% | [3]; [7] 58% | [4]; [7] 41% | [5]; [7] 51% | [5]; [8] 66% | [6]; [7] 69%
active: [1]; [8] 94% | [1]; at 50.0 µM 89.2% | [2]; [8] 97% | [2]; at 50.0 µM 91.8% | [3]; [8] 99% | [3]; at 50.0 µM 92% | [4]; [8] 72% | [4]; at 50.0 µM 88.7% | [5]; at 50.0 µM 90.7% | [6]; [8] 98% | [6]; at 50.0 µM 90.5%

Reference: PubChem BioAssay (NCI)
